# Records with an inconclusive call do not appear. Values without a mark were called inactive. Activity calls are given as the source filed them. Calls come from the whole dose curve; as a rule, active = well fitted cell-killing curve with a large enough effect; inconclusive = small, poorly fitted or top-dose-only effect, or effect the other way; inactive = no such curve, though single readings can be large or run the other way. *1 amine or outer side, *2 acyl side, *3 side chain or, on linkers, in order; H or OH if unused. Where a SMILES comes first, the peptide text is derived from it. Bridges are numbered along the chain shown (N, C = ends). Roman numbers before positions name the chains, in order. [ ]: non-standard residue; d: D form. Actinocin(9to1) = Cc1c2oc3c(C)ccc(C(=O)[*:1])c3nc-2c(C(=O)[*:2])c(N)c1=O; NMeV = CN[C@H](C(=O)O)C(C)C; Sar = CNCC(=O)O
# Test system: SW626
# Assay: Confirmatory qHTS for gynecologic anti-cancer compounds from libraries of approved drugs and bioactive compounds; note: nearly all actives have a fitted effect of over 55% in size
# Details: gynecologic cancer cell panel viability, ATPlite luminescence, 48 h; series mostly up to 57.6 µM; activity change, negative = viability loss: at the top concentration
# Procedure, shortened: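 Cells (1,000/well) were plated, left 16 h at 37 C/5% CO2, then given compound at 11 concentrations (1:3) from 57.5 uM to 0.977 nM for 48 h. ATPlite luminescence after 15 min at room temperature gave IC50 values.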
# % is set by controls: 0 for no effect and ±100 for the full control effect; potency is the fitted concentration of half-maximal effect.
SMILES,Potency,"activity change, negative = viability loss"
CCN1CCN(Cc2ccc(-c3cc4c(NC(C)c5ccccc5)ncnc4[nH]3)cc2)CC1 (stereo not given),27.3 µM (active),–
N=C(N)c1ccc(OCCCCCOc2ccc(C(=N)N)cc2)cc1,–,-16%
COc1cc(Nc2c(C#N)cnc3cc(OCCCN4CCN(C)CC4)c(OC)cc23)c(Cl)cc1Cl,19.3 µM (active),–
O=C1N(c2ccccc2)c2ccccc2C1(Cc1ccncc1)Cc1ccncc1,–,4.32%
COC(C(=O)N1Cc2[nH]nc(NC(=O)c3ccc(N4CCN(C)CC4)cc3)c2C1)c1ccccc1 (stereo not given),–,-19.9%
CNC(=O)c1ccccc1Sc1ccc2c(/C=C/c3ccccn3)n[nH]c2c1,21.7 µM (active),–
O=c1[nH]c(=O)n([C@H]2C[C@H](O)[C@@H](CO)O2)cc1C(F)(F)F,–,-9.33%
CCN(CC)CCOc1ccc(/C(=C(\Cl)c2ccccc2)c2ccccc2)cc1,89.1 µM (active),–
Cc1ccc(C(=O)Nc2ccc(CN3CCN(C)CC3)c(C(F)(F)F)c2)cc1C#Cc1cnc2cccnn12,21.7 µM (active),–
CN1C(=O)C(Cc2c[nH]c3ccccc23)NC1=S (stereo not given),–,11.2% [at 19.5 µM]
C[C@@H](Oc1cc(-c2cnn(C3CCNCC3)c2)cnc1N)c1c(Cl)ccc(F)c1Cl,21.7 µM (active),–
CCN1C[C@H](C)n2c(c(O)c3c(=O)n(Cc4ccc(F)c(Cl)c4)nc(C(=O)NC)c32)C1=O,–,7.26%
CN(C)C1CCN(C(=O)c2ccc(NC(=O)Nc3nc(N4CCOCC4)nc(N4CCOCC4)n3)cc2)CC1,0.685 µM (active),–
Cn1c(=O)c(F)c(Nc2ccc(I)cc2F)c2c(=O)n(CC(O)CO)cnc21 (stereo not given),0.0544 µM (active),–
CC[C@H](Nc1ncnc2nc[nH]c12)c1nc2cccc(F)c2c(=O)n1-c1ccccc1,–,-5.07% [at 10.7 µM]
Cc1cc(C(=O)N2CCN(c3cccc(Cl)c3)CC2)n(-c2ccccc2)n1,–,2.43%
COc1ccc2c(c1OC)C(=O)O[C@@H]2[C@H]1c2c(cc3c(c2OC)OCO3)CCN1C,–,-9.02%
COc1cc(N2CCC(N3CCN(C)CC3)CC2)ccc1Nc1ncc(Cl)c(Nc2ccccc2S(=O)(=O)C(C)C)n1,21.7 µM (active),–
CN(C)c1ccc2nc3ccc(=[N+](C)C)cc-3sc2c1,8.63 µM (active),–
C=CC(=O)Nc1cc2c(Nc3ccc(F)c(Cl)c3)ncnc2cc1OCCCN1CCOCC1,21.7 µM (active),–
c1nc2nc(Nc3ccc(N4CCOCC4)cc3)nc(NC3CCCCC3)c2[nH]1,–,-14.1% [at 19.5 µM]
CCOC(=O)C1=C(C)NC2=C(C(=O)CC(C)(C)C2)C1c1ccc(-c2ccccc2)cc1 (stereo not given),–,8.62%
Cc1c(C)n(Cc2ccc(-c3ccccc3C(=O)O)cc2)c2ccc(C(=O)N[C@@H](C)c3ccc([N+](=O)[O-])cc3)cc12,–,30.1%
"Cc1c2oc3c(C)ccc(C(=O)N[C@@H]4C(=O)N[C@H](C(C)C)C(=O)N5CCC[C@H]5C(=O)N(C)CC(=O)N(C)[C@@H](C(C)C)C(=O)O[C@@H]4C)c3nc-2c(C(=O)N[C@@H]2C(=O)N[C@H](C(C)C)C(=O)N3CCC[C@H]3C(=O)N(C)CC(=O)N(C)[C@@H](C(C)C)C(=O)O[C@@H]2C)c(N)c1=O (I: T[dV]P[Sar][NMeV] / II: T[dV]P[Sar][NMeV]; ester I:1-I:C, II:1-II:C; linker I:N-II:N via Actinocin(9to1))",0.0863 µM (active),–
CCCCc1oc2ccccc2c1C(=O)c1cc(I)c(OCCN(CC)CC)c(I)c1,79.4 µM (active),–
Cc1nc(Nc2n[nH]c3c2CN(C(=O)NC(CN(C)C)c2ccccc2)C3(C)C)c2sccc2n1 (stereo not given),–,-17.1%
CCCS(=O)c1ccc2nc(NC(=O)OC)[nH]c2c1 (stereo not given),–,-17.9%
COc1c(C)c2c(c(O)c1C/C=C(\C)CCC(=O)OCCN1CCOCC1)C(=O)OC2,–,-9.7%
Nc1nccc(Oc2ccc(NC(=O)c3c[nH]cc(-c4ccc(F)cc4)c3=O)cc2F)c1Cl,–,-15.5%
CCCc1nn(C)c2c(=O)[nH]c(-c3cc(S(=O)(=O)N4CCN(C)CC4)ccc3OCC)nc12,–,10.3%
